# Measured values published in PubChem BioAssay (EPA / NIEHS).
# Records with an inconclusive call do not appear. Where a structure was tested more than once in an assay, its records may differ in their call. Calls of active or inactive are those of the source. How the source made its calls, unless noted: active means hit-call score of the fitted dose curve at least 0.9, where 1 is the maximum; inconclusive means response in the unintended direction; inactive means score below 0.9.
# Columns and labels:
# [1] = CCTE_Shafer_MEA_dev_per_burst_spike_percent: CCTE's Neural Network Formation Assay for Percent of Spikes in a Burst, Shafer Lab (AID 2284032; active means hit-call score of the fitted dose curve at least 0.9, where 1 is the maximum; inactive means score below 0.9;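 on AC50: fitted as a decrease in burst spike percentage below DMSO baseline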)
# In short: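 Value is trapezoidal AUC over recordings on days 5, 7, 9 and 12 of the well-mean fraction of spikes falling in single-electrode bursts; rat cortical cultures exposed continuously from plating, treatment renewed DIV 5 and 9, fitted downward against DMSO.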
# [2] = biological target: Estrogen receptor (Homo sapiens) (UniProt P03372); test: CCTE_Deisenroth_AIME_384WELL_LUC_Inactive: CCTE's 384-well Estrogen Receptor Transactivation Assay without AIME metabolic competence (ERTA luciferase; metabolism negative), Deisenroth Lab (AID 2284038);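 further: hits raise estrogen receptor luciferase signal so potencies reflect agonists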
# In short: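 Metabolism-negative mode: AIME lids stamped in alginate-water, no hepatic S9. 2 h chemical incubation → medium onto VM7Luc4E2 ERTA, 24 h. Readout luciferase luminescence; gain-of-signal fit vs 17beta-estradiol. Conc. 0.002 - 200 uM.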
# [3] = CCTE_Deisenroth_AIME_384WELL_CTox_Inactive: Cytotoxicity Assessment (CTOX) in CCTE's 384-well Estrogen Receptor Transactivation Assay without AIME metabolic competence (metabolism negative), Deisenroth Lab (AID 2284039);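 further: cell viability via live-cell protease substrate cleaved to fluorescent probe; cells exposed 24 h to medium preincubated 2 h with alginate-water beads without S9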
# In short: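 Fluorescence from a live-cell protease substrate, read after 24 h in VM7Luc4E2 cells, indicated viability. Test medium came from a 2 h AIME step without hepatic S9 (alginate-water microspheres); concentrations spanned 0.002 - 200 uM, single technical replicate per run.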
# [4] = CCTE_Shafer_MEA_dev_active_electrodes_number: CCTE's Neural Network Formation Assay for Number of Active Electrodes, Shafer Lab (AID 2284040);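 on AC50: potency for loss of active electrodes versus DMSO so lower counts are hits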
# In short: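 Developing rat cortical networks on MEAs, exposed DIV 0–12. Value is the AUC of active-electrode counts (≥5 spikes/min) from days 5, 7, 9, 12, relative to DMSO.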
# [5] = biological target: Estrogen receptor (Homo sapiens) (UniProt P03372); test: CCTE_Deisenroth_AIME_384WELL_LUC_Shift: CCTE's 384-well Estrogen Receptor Transactivation Assay with AIME metabolic competence data shift (ERTA luciferase; difference in metabolism positive and negative), Deisenroth Lab (AID 2284041; active means hit-call score of the fitted dose curve at least 0.9, where 1 is the maximum; inactive means score below 0.9;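 further: shift is response with S9 minus without S9 so positive means metabolism raised ER signal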)
# In short: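 Here, parent compounds undergo 2 h phase I metabolism by PB/BNF-induced rat S9 before 24 h transactivation in VM7Luc4E2 cells; the curve models S9-positive minus S9-negative response over a 10-point series.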
# [6] = CCTE_Shafer_MEA_dev_burst_rate: CCTE's Neural Network Formation Assay for Burst Rate, Shafer Lab (AID 2284042; active means hit-call score of the fitted dose curve at least 0.9, where 1 is the maximum; inactive means score below 0.9;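 on AC50: potency for loss of burst rate below DMSO control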)
# In short: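 Developmental network assay measuring how 12-day exposure of rat cortical neuron cultures alters bursting on extracellular MEA recordings. Values are AUC of well-mean burst rate across four recording days, relative to DMSO vehicle.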
# [7] = CCTE_Shafer_MEA_dev_bursting_electrodes_number: CCTE's Neural Network Formation Assay for Number of Bursting Electrodes, Shafer Lab (AID 2284043);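 on AC50: potency is for loss of bursting electrodes relative to DMSO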
# In short: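 Counted: electrodes with burst rate ≥1 per 2 min in each well. Cells: primary rat cortex, 1.5 x 10^5/well, on 16-electrode MEA wells. Exposure: DIV 0–12, compound renewed DIV 5 and 9. Recording days 5, 7, 9, 12; AUC vs DMSO baseline.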
# [8] = CCTE_Shafer_MEA_dev_per_burst_interspike_interval: CCTE's Neural Network Formation Assay for Burst Interspike Interval, Shafer Lab (AID 2284044; active means hit-call score of the fitted dose curve at least 0.9, where 1 is the maximum; inactive means score below 0.9;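 on AC50: potency for a decrease of within-burst interspike interval below DMSO level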)
# In short: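 Developmental network-formation MEA in primary rat cortical cultures with exposure spanning days 0–12. Within-burst ISI is averaged per well and integrated across recording days by area under the curve, with DMSO as negative control baseline.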
# [9] = CCTE_Shafer_MEA_dev_burst_duration_mean: CCTE's Neural Network Formation Assay for Mean Burst Duration, Shafer Lab (AID 2284045; active means hit-call score of the fitted dose curve at least 0.9, where 1 is the maximum; inactive means score below 0.9;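 on AC50: curve fitted for loss meaning shorter burst duration than DMSO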)
# In short: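 Network-formation assay in primary rat cortical neurons; treatment spans twelve days of development. Mean burst duration per well is integrated by trapezoidal AUC and fitted in the loss-of-signal direction against DMSO baseline.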
# [10] = CCTE_Deisenroth_AIME_384WELL_CTox_Active: Cytotoxicity Assessment (CTOX) in CCTE's 384-well Estrogen Receptor Transactivation Assay with AIME metabolic competence (metabolism positive), Deisenroth Lab (AID 2284037);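 further: chemicals first conditioned 2 h by alginate-bound induced rat liver S9 before cells; activity means signal loss indicating cell death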
# In short: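 VM7Luc4E2 breast cells received medium pre-incubated 2 h with chemical over alginate microspheres holding induced male Sprague Dawley rat liver S9; viability read 24 h later by protease-substrate fluorescence. Loss of signal, bidirectional fit, 0.002–200 uM.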
# Estrogen receptor (Homo sapiens), sequence (P03372 whole entry, looked up): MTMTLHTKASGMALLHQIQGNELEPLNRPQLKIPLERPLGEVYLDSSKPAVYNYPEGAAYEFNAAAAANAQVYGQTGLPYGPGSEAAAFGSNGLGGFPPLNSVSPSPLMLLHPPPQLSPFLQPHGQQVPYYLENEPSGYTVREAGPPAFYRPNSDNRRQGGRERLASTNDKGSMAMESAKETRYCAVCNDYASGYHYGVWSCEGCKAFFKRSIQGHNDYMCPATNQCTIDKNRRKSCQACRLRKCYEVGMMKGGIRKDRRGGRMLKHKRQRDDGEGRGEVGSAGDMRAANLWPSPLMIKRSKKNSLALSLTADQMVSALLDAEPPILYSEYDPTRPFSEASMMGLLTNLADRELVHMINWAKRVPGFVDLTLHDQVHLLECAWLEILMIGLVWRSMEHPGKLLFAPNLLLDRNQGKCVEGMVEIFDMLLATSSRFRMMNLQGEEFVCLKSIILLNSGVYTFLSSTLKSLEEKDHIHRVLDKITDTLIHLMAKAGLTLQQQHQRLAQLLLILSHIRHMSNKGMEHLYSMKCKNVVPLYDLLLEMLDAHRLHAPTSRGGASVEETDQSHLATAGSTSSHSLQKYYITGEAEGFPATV
compound,measurement,setting,value
c1ccc2c(c1)ccc1cc3c(ccc4ccccc43)cc12,outcome,[1],inactive
same,outcome,[2],inactive
same,outcome,[3],inactive
same,outcome,[4],inactive
same,outcome,[5],inactive
same,outcome,[6],inactive
same,outcome,[7],inactive
same,outcome,[8],inactive
same,outcome,[9],inactive
CCCCC(CC)CCC(CC(C)C)OS(=O)(=O)O (centres undefined),outcome,[2],inactive
same,outcome,[3],inactive
same,outcome,[5],inactive
CN(C)c1ccc(C(=N)c2ccc(N(C)C)cc2)cc1,AC50,[1],1.92 µM (active)
same,AC50,[10],100 µM (active)
same,AC50,[3],31.1 µM (active)
same,AC50,[4],2.89 µM (active)
same,outcome,[5],inactive
same,AC50,[6],1.71 µM (active)
same,AC50,[7],2.27 µM (active)
same,AC50,[8],3.43 µM (active)
same,AC50,[9],4.06 µM (active)
Cc1ccc(C(C)c2ccc(C)c(C)c2)cc1C,outcome,[2],inactive
same,AC50,[5],0.000413 µM (active)
O=C1C(N(CO)C(=O)NCO)N(CO)C(=O)N1CO (centres undefined),outcome,[10],inactive
same,outcome,[2],inactive
same,outcome,[3],inactive
same,outcome,[5],inactive
O=C1CCCC1,outcome,[10],inactive
same,outcome,[2],inactive
same,outcome,[5],inactive
CC=CC(F)(F)C(F)(F)C(F)(F)F,outcome,[1],inactive
same,outcome,[4],inactive
same,outcome,[6],inactive
same,outcome,[7],inactive
same,outcome,[8],inactive
same,outcome,[9],inactive
CCCCCCCCCCOS(=O)(=O)O,AC50,[10],19.8 µM (active)
same,outcome,[2],inactive
same,AC50,[3],19.8 µM (active)
same,outcome,[5],inactive
CCCCCCCC[N+](C)(CCCCCCCC)CCCCCCCC,AC50,[10],39.3 µM (active)
same,AC50,[3],19.2 µM (active)
same,outcome,[5],inactive
C=C1C2CCC(C2)C1(C)C (centres undefined),outcome,[10],inactive
same,outcome,[2],inactive
same,outcome,[3],inactive
same,outcome,[5],inactive
CCN(CCC#N)c1ccc(N=Nc2c(Cl)cc([N+](=O)[O-])cc2Cl)cc1,outcome,[10],inactive
same,outcome,[2],inactive
same,AC50,[3],100 µM (active)
same,outcome,[5],inactive
O=C(C=Cc1ccccc1)OCc1ccccc1,outcome,[10],inactive
same,AC50,[2],26.3 µM (active)
same,outcome,[3],inactive
same,AC50,[5],22.9 µM (active)
COC(F)(F)C(F)(C(F)(F)F)C(F)(F)F,outcome,[1],inactive
same,outcome,[4],inactive
same,outcome,[6],inactive
same,outcome,[7],inactive
same,outcome,[8],inactive
same,outcome,[9],inactive
FC(F)=C(F)OC(F)(F)C(F)(F)C(F)(F)F,outcome,[1],inactive
same,outcome,[6],inactive
same,outcome,[8],inactive
same,outcome,[9],inactive
NC(CO)(CO)CO,outcome,[2],inactive
same,outcome,[3],inactive
same,outcome,[5],inactive
CO[Si](OC)(OC)c1ccccc1,outcome,[10],inactive
same,outcome,[2],inactive
same,outcome,[5],inactive
CCOC(=O)CC,outcome,[10],inactive
same,outcome,[2],inactive
same,outcome,[3],inactive
same,outcome,[5],inactive
CC1=NN(c2cc(S(=O)(=O)O)ccc2Cl)C(=O)C1N=Nc1ccccc1 (centres undefined),outcome,[2],inactive
same,outcome,[3],inactive
same,outcome,[5],inactive
OC1CCCC1,outcome,[10],inactive
same,outcome,[2],inactive
same,outcome,[3],inactive
same,outcome,[5],inactive
CCOC(F)(F)C(F)(F)C(F)(F)C(F)(F)F,outcome,[1],inactive
same,outcome,[4],inactive
same,outcome,[6],inactive
same,outcome,[7],inactive
same,outcome,[8],inactive
same,outcome,[9],inactive
O=C(C(Cl)Cl)N1CCOC12CCCCC2,outcome,[2],inactive
same,AC50,[3],19.8 µM (active)
same,outcome,[5],inactive
CCCCC/C=C\CCC=O,AC50,[10],100 µM (active)
same,outcome,[2],inactive
same,outcome,[3],inactive
same,outcome,[5],inactive
Oc1ccc(Cl)cc1Cc1cc(Cl)ccc1O,AC50,[10],102 µM (active)
same,AC50,[3],100 µM (active)
same,outcome,[5],inactive
O=c1cc(-c2ccccc2)oc2ccccc12,outcome,[10],inactive
same,outcome,[2],inactive
same,outcome,[3],inactive
same,outcome,[5],inactive
O=S1(=O)OC(c2ccc(O)cc2)(c2ccc(O)cc2)c2ccccc21,outcome,[10],inactive
same,outcome,[2],inactive
same,outcome,[3],inactive
same,outcome,[5],inactive
O=S(=O)(O)c1ccccc1C=Cc1ccc(-c2ccc(C=Cc3ccccc3S(=O)(=O)O)cc2)cc1,outcome,[2],inactive
same,outcome,[5],inactive
CCCCCc1ccc(Cl)cc1,outcome,[10],inactive
same,outcome,[2],inactive
same,outcome,[5],inactive
CC=C1CC2C=CC1C2 (centres undefined),outcome,[10],inactive
same,outcome,[2],inactive
same,outcome,[3],inactive
same,outcome,[5],inactive
CC1(C)S[C@@H]2[C@H](NC(=O)COc3ccccc3)C(=O)N2[C@H]1C(=O)O,outcome,[1],inactive
same,outcome,[4],inactive
same,outcome,[6],inactive
same,outcome,[7],inactive
same,outcome,[8],inactive
same,outcome,[9],inactive
C=CC(=O)NC(C)(C)CS(=O)(=O)O,outcome,[10],inactive
same,outcome,[2],inactive
same,outcome,[3],inactive
same,outcome,[5],inactive
Nc1ncn([C@@H]2O[C@H](CO)[C@@H](O)[C@H]2O)c(=O)n1,outcome,[1],inactive
same,AC50,[4],2.13 µM (active)
same,outcome,[4],inactive
same,outcome,[6],inactive
same,AC50,[7],1.34 µM (active)
same,outcome,[7],inactive
same,AC50,[8],2.4 µM (active)
same,outcome,[8],inactive
same,outcome,[9],inactive
O=C(c1ccccc1)C1CCC1,outcome,[2],inactive
same,outcome,[5],inactive
CC(=O)OC(C)C,outcome,[10],inactive
same,outcome,[2],inactive
same,outcome,[5],inactive
N[C@H]1C(O)O[C@H](CO)[C@H](O)[C@@H]1O (some centres undefined),outcome,[1],inactive
same,outcome,[6],inactive
same,AC50,[7],24.8 µM (active)
same,AC50,[8],2.98 µM (active)
same,outcome,[9],inactive
